Measurements reported in PubChem BioAssay AID504652 (National Center for Advancing Translational Sciences (NCATS), 2011).
The campaign covered roughly 360,000 compounds. About 11,000 (3.1%) were called active. The full list was thinned out, with actives kept by preference. Unmarked numbers belong to inactive results. Rule as the data show it: active = activity change below about -30%; inactive = the rest.

molecular target: D(1A) dopamine receptor (Homo sapiens) (UniProt P21728); experiment: Antagonist of Human D 1 Dopamine Receptor: qHTS; details: HEK293 TREx D1 cells, calcium flux, dopamine EC80; at 10 µM; active compounds read low
How it was run: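 After overnight tetracycline induction at 30 C, force-coupled D1 HEK293 cells took up a no-wash calcium dye at room temperature. Compounds were added and monitored 180 s, and the response to EC80 dopamine was then recorded.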
% is scaled to controls: 0 for no effect and ±100 for the full control effect.

Sequence of D(1A) dopamine receptor (Homo sapiens) (P21728 whole entry, looked up): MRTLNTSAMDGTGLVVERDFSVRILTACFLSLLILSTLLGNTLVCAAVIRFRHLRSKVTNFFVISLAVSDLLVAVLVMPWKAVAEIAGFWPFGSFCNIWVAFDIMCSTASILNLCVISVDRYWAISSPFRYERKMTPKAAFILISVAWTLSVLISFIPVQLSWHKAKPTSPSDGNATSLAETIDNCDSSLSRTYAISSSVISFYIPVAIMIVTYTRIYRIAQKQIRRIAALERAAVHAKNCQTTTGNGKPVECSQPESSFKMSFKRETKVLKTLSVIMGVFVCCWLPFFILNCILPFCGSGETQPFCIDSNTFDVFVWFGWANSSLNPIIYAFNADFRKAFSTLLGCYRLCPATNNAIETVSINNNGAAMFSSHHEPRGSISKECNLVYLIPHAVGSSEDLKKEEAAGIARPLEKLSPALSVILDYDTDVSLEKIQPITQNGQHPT

Row | SMILES | activity change, negative = inhibition
1 | CCc1ccc(N(CC)C(=O)CCn2cnc3onc(-c4ccc(F)cc4)c3c2=O)cc1 | -6.1%
2 | COc1ccc(OC)c(NC(=O)CN2CCCN(Cc3cc(C)ccc3C)S2(=O)=O)c1 | 2.17%
3 | O=C(Nc1ccc2c(c1)OCO2)c1cc(-c2cccc(Cl)c2)on1 | -3.15%
4 | Cc1noc2ncnc(NCc3ccccc3Cl)c12 | -4.33%
5 | CC(=O)NC1=NN(C(C)=O)C(C)(CCS(=O)(=O)c2ccc(Cl)c(Cl)c2)S1 (centres undefined) | -39.7% (active)
6 | Cc1cc(Cl)c(S(=O)(=O)NCC2CCCO2)cc1OCC(N)=O (centres undefined) | -3.64%
7 | CCOC(=O)C1=C(c2ccccc2)Nc2ncnn2C1c1ccc(Cl)cc1 (centres undefined) | 6.82%
8 | COc1ccc(C(=O)N(Cc2ccccc2)c2ccc(C)cc2)cc1S(=O)(=O)N1CCOCC1 | 8.42%
9 | COc1ccc(CCNc2ncnc3c2cnn3-c2ccc(C)cc2)cc1 | -63.8% (active)
10 | C=CCN1C(=NC(=O)COc2ccccc2)SC2CS(=O)(=O)CC21 (centres undefined) | 5.52%
11 | O=S(=O)(c1ccc(Br)cc1)c1nnn2c1nc(N1CCOCC1)c1sccc12 | 0.25%
12 | O=C(CCSCc1cccc(F)c1)NCc1ccccc1 | -0.666%
13 | COc1ccc(N2CCN(S(=O)(=O)c3ccc4c(c3)N(C(C)=O)CCO4)CC2)cc1 | -18%
14 | Cc1ccc(Cl)cc1N1CCN(C(=O)C2CCC(CNS(=O)(=O)c3cccs3)CC2)CC1 (centres undefined) | 4.96%
15 | COc1ccc(NC(=O)c2sc3nc(-c4cc5cccc(OC)c5oc4=O)[nH]c(=O)c3c2C)cc1 | 7.97%
16 | CCc1ccc2ncc3c(-c4ccc(C)cc4)nn(CC(=O)NCc4ccccc4)c3c2c1 | -13.5%
17 | O=S(=O)(c1cccc(-c2nnc3n2CCCCC3)c1)N1CCOCC1 | 2.28%
18 | CN(Cc1ccccc1)c1ncnc2onc(-c3ccc(F)cc3)c12 | -1.84%
19 | O=C(Cc1ccc(S(=O)(=O)N2CCOCC2)s1)NCCC(c1ccccc1)c1ccccc1 | 2.72%
20 | CC1Cc2cc(S(=O)(=O)CCC(=O)NCc3ccc(Cl)cc3)ccc2N1C(=O)C1CC1 (centres undefined) | -19.3%
21 | CCN(Cc1ccccc1)C(=O)c1cn(-c2cccc(OC)c2)c(=O)c2ccccc12 | -4.13%
22 | COc1ccc(C2=NOC(Cn3nc(C(=O)NCc4ccc5c(c4)OCO5)cc3-c3ccccc3)C2)cc1 (centres undefined) | -33.6% (active)
23 | Cn1c(=O)c2sccc2n2c(CCC(=O)NCc3ccccc3Cl)nnc12 | -4.17%
24 | Cc1ccc(-c2ccc(CCC(=O)O)n2-c2ccc(C(N)=O)cc2)cc1 | -5.89%
25 | N#Cc1c(NC(=O)CCCl)sc2c1CCCCC2 | -30.1% (active)
26 | COc1ccc(C(C)=O)cc1COc1ccc(Cl)c(C)c1 | 0.455%
27 | Cc1cc(OCC(=O)Nc2ncn[nH]2)c(C)c(C)c1Br | 3.31%

Row | SMILES | activity change, negative = inhibition
28 | COc1ccc(OCC(=O)OCC(=O)Nc2ccc(S(=O)(=O)N3CCCCC3)cc2)cc1 | -15.5%
29 | Cc1ccc(C(=O)N/C(=C/c2cccs2)C(=O)NCC2CCCO2)cc1 (centres undefined) | -5.41%
30 | CCOC(=O)NNc1cc(C(F)(F)F)ccn1 | -4.5%
31 | O=C(Cn1cnc2c(cnn2-c2ccccc2)c1=O)NCc1ccccc1 | 5.27%
32 | COc1ccccc1NC(=O)[C@H](COCc1ccccc1)NC(=O)OC(C)(C)C | -13.2%
33 | COc1ccc(C(=O)NC2CC(C)(C)NC(C)(C)C2)cc1OC | -30.4% (active)
34 | Cc1ccc(C(C[N+](=O)[O-])c2c(C)cc3ccccn23)cc1 (centres undefined) | -51.3% (active)
35 | COC(=O)CC1=NN(c2nc(C)cc(C)n2)C(=O)C1 | 3.03%
36 | O=S(=O)(Nc1cccc2cccnc12)c1cccc2cccnc12 | -7.95%
37 | CCOC(=O)c1c(C)oc2ccc(N(C(=O)c3ccncc3)S(=O)(=O)c3ccc(CC)cc3)cc12 | -12.9%
38 | O=C(Nc1cccc(O)c1)c1ccc(C(=O)c2ccccc2)o1 | -9.29%
39 | Cc1ccc2[nH]c(=O)c(CN(CCCN(C)C)C(=O)Nc3cccc(Cl)c3)cc2c1 | -39.7% (active)
40 | O=C(CCC1CCCC1)N=C1SC2CS(=O)(=O)CC2N1Cc1ccccc1 (centres undefined) | -43% (active)
41 | O=C(CN1CCN(c2ccc(F)cc2)CC1)Nc1cccc(C(F)(F)F)c1 | -2.58%
42 | Cc1ccc(CCNC(=O)c2ccc(CS(=O)(=O)Cc3cccc(C)c3)o2)cc1 | -10.5%
43 | COc1ccccc1CNC(=O)C(Cc1ccccc1)NS(=O)(=O)c1ccc2c(c1)oc(=O)n2C (centres undefined) | 3.15%
44 | CCOC(=O)c1ccc(NC(=O)C2CC(=O)NC(=Nc3ccc(C)c(C)c3)S2)cc1 (centres undefined) | -1.43%
45 | CC1(C(=O)NNC(=S)NCC2CCCO2)CC1(Cl)Cl (centres undefined) | -33.9% (active)
46 | Cc1nn2c(=O)cc(COC(=O)CNC(=O)c3ccc(F)cc3)nc2s1 | -1.13%
47 | COCCCn1c(Cc2csc(Nc3cccc(Cl)c3)n2)nnc1SCC(=O)OC1CCCCC1 | 12.9%
48 | CCN(CC)c1ccc(NS(=O)(=O)c2cc(-c3cc(C)no3)ccc2C)c(C)c1 | -8.08%
49 | O=C(CCc1ccccc1)Nc1ncc([N+](=O)[O-])s1 | -30% (active)
50 | COc1cc(CNCCSc2nnnn2C)ccc1OCc1c(F)cccc1Cl | -17.9%
51 | O=C1CSC(=S)N1/N=C/c1ccc(O)c([N+](=O)[O-])c1 | -20.2%
52 | NCCCC[C@@H]1NC(=O)[C@H](CCC(=O)O)NC(=O)c2cc([N+](=O)[O-])cc(I)c2NCC[C@@H](C(N)=O)NC1=O | -2.74%
53 | CN(c1ccc(O)cc1)c1nc(-c2cccnc2)cs1 | 1.14%
54 | CCCN(CCC)CCNC(=O)c1ccc2c(c1)NC(=O)C(CS(=O)(=O)Cc1cccc(Br)c1)N2 (centres undefined) | -3.96%
